In the library only some 19% were active in any assay of this set; here they are far more common.
HT1080-NT tox: kills 2HG-producing HT-1080-NT fibrosarcoma cells; HT-1080-NT fibrosarcoma viability, CellTiter-Glo ATP luminescence, 48 h; Potency, µM (highest dose often 46.1 µM), inactives show top-dose activity, negative = less viability, actives largely listed as cytotoxic; 360,000 compounds, 1.6% hits;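 also: NT is the 2HG producing partner of a matched IDH1 knockdown line; potency is read from the fitted curve at half-maximal effect; 0% = DMSO-treated cells and -100% = media-only wells without cells; nearly all actives have a fitted effect of over 55% in size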
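Luminescent CellTiter-Glo readout after 48 hours of compound exposure at 37 degrees C defined viability of HT-1080-NT cells. Activity was normalized to DMSO wells and cell-free media wells; concentration-response curves were fitted and assigned curve classes.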
TDP1 cell noCPT: qHTS for Inhibitors of human tyrosyl-DNA phosphodiesterase 1 (TDP1): qHTS in cells in absence of CPT | DT40 Tdp1-/- hTDP1 cells, no CPT, ATP luminescence, 48 h | Potency, µM (titrated, usually from 46.2 µM), without a hit: top-dose activity change, negative = growth inhibition, actives largely listed as inhibitors | 420,000 compounds, 15% hits | AID 686978, 2013; also: potency is read from the fitted curve at half-maximal effect; nearly all actives have a fitted effect of over 55% in size
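No-CPT arm: Tdp1-/-;hTDP1 DT40 cells (400/well) plus compounds, incubated ≥48 hr at 37 °C. Readout CellTiter-Glo luminescence.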
IL-1B inflam inh: inhibitors of inflammasome signaling (IL-1 beta secretion). 360,000 compounds, 4.7% hits. THP-1 LPS/ATP IL-1B secretion, AlphaLISA, 16 h; active compounds read low. activity change, % at 57.5 µM; in the data active = activity change below about -50%; inconclusive = mostly about -30% to -49%
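THP-1 cells pretreated 1 hr with compounds (up to 57.5 uM final), then stimulated with LPS (250 ng/mL final) plus ATP (1.25 mM final); secreted IL-1B measured by AlphaLISA after 16 hr, decreased signal indicating inhibition.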
TDP1 cell CPT: growth inhibition of DT40 Tdp1-/-;hTDP1 cells with camptothecin (screen for TDP1 inhibitors); chicken DT40 Tdp1-/-;hTDP1 cells + 20 nM CPT, ATP luminescence, 48 h; Potency, µM (top dose mostly 46.2 µM), without a hit: top-dose activity change, negative = growth inhibition, hits mostly inhibitors; 420,000 compounds, 12% hits; AID 686979; also: potency is read from the fitted curve at half-maximal effect; nearly all actives have a fitted effect of over 55% in size
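Chicken DT40 Tdp1-/- cells stably complemented with human TDP1 were seeded at 400 cells/well in medium containing 20 nM camptothecin, exposed to pin-transferred compounds, and grown at 37 °C for at least 48 hr. Viability was read as ATP luminescence.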
HT1080 IDH1KD tx: HT-1080 IDH1 knockdown cell toxicity (counter line); HT-1080 IDH1 knockdown viability, ATP luminescence, 48 h; 360,000 compounds, 2% hits; AID 686971; Potency, µM (doses to about 46.1 µM), inactives show at the top dose activity, negative = toxicity, hits mostly cytotoxic;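 also: potency is read from the fitted curve at half-maximal effect; 0% = DMSO wells and -100% = cell-free medium wells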
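After a 2 h attachment period, IDH1KD HT-1080 cells took pin-transferred compound for 48 h at 37 °C; ATP-based luminescence after 10 min room-temperature reagent incubation reported viability.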
Starred values were filed as active, the others as inactive; ? = inconclusive; . = no result shown; [ ] = dose if it differs, or a comment. Unless noted, calls follow the shape of the dose curve; as a rule, active = well fitted curve in the direction sought with a large enough effect; inconclusive = small, poorly fitted or top-dose-only effect, or another doubt; inactive = no such curve, though single readings can be large; an effect the other way counts as inactive or inconclusive. Unless noted, % is scaled to controls: 0 for no effect and ±100 for the full control effect.

SMILES	HT1080-NT tox	TDP1 cell noCPT	IL-1B inflam inh	TDP1 cell CPT	HT1080 IDH1KD tx
CCOc1ccccc1C(=O)Nc1ccc(S(=O)(=O)N(Cc2ccccc2)c2ccccc2)cc1	.	?	.	-1.9%	.
O=C1NCCN1Cc1cccc(Cl)c1	10.1%	-14.5%	0.0	7.4%	0.1%
CC1(C(=O)NC2CCc3ccccc32)CCN1CCc1ccccc1 (stereo not given)	-1.4%	18.4µM*	26.5	16.4µM*	3.6%
COc1cc(C(=O)NC(=S)NNC(=O)c2cnccn2)cc(OC)c1OC	?	?	11.4	?	14.6µM*
COc1ccc(C(=O)OCc2c(-c3ccccc3)ncc3ccccc23)cc1	-15.4%	?	0.0	16.4µM*	-16.5%
Cc1ccsc1CN(C(=O)c1oc2ccccc2c1C)C1CCS(=O)(=O)C1 (stereo not given)	.	5.17µM*	.	8.2µM*	.
COc1ccc(N2CC(C(=O)N[C@@H](C)C(=O)NCc3ccccc3OC)CC2=O)cc1 (stereo not given in full)	9.6%	-1.8%	-8.7	4.8%	0.0%
CCC1(c2ccc(Cl)cc2)NC(=O)N(CC(=O)NC2CCCC(C)C2C)C1=O (stereo not given)	-26.7%	25.9µM*	-52.8*	23.1µM*	-27.6%
COc1cc(-c2coc3c(C(=O)NCc4ccc(OC)c(OC)c4)cccc23)ccc1O	?	4.61µM*	-5.2	5.8µM*	3.26µM*
Cc1cc(C)n(-c2ccc(C(=O)N3CCc4c(cnc(C)c4CNC(=O)c4ccccc4F)C3)cc2)n1	.	-9.8%	.	-7.0%[9.04 µM]	.
Cc1c(O)nc(SCC(=O)Nc2ccc3c4c(cccc24)CC3)n(-c2ccc(F)cc2)c1=O	11.3%	1.1%	35.1	1.3%	-11.2%
O=C1/C(=C/c2ccc(N3CCCC3)cc2)NC(=S)N1C1CC1	6.31µM*	16.4µM*	-77.1*	16.4µM*	7.94µM*
C=CCC[C@H](Cc1ccc(F)cc1)C(=O)O[C@H](CNC(=O)[C@@H](CC=C)CC(=O)N(CCO)Cc1ccccc1)c1ccccc1	?	23.1µM*	-58.1*	?	?
COc1ccc2cc(S(=O)(=O)NC3CC(C)(C)NC(C)(C)C3)ccc2c1	-14.3%	-20.1%	-5.9	-28.0%	-15.1%
CCOC(=O)c1nnn(C(CC)C(=O)Nc2c(C)cccc2C)c1C(=O)OCC (stereo not given)	.	-3.8%	.	-4.2%	.
OCc1ccccc1SSc1ccccc1CO	?	3.26µM*	-99.0*	2.31µM*	?
COc1cccc(-c2cc(C(=O)NC3CCCCC3)no2)c1	10.3%	-2.0%	-22.7	7.7%	10.7%
O=C(OCc1nnc(-c2ccccc2)o1)C1CC(=O)N(Cc2ccco2)C1 (stereo not given)	0.1%	-16.5%	-6.4	-18.4%	2.2%
CC(C)Cc1nc2ccccc2n1CCc1ccccc1	?	?	0.0	23.1µM*	-13.6%
CC1CCC(C(=O)NC(C(=O)N2CCN(c3ccccn3)CC2)C(C)C)CC1 (stereo not given)	3.7%	?	50.0	-28.6%	?
CCN1CCN(C(=O)C2COc3ccccc3O2)CC1 (stereo not given)	-0.4%	17.5%	17.7	0.4%	-2.4%
Cn1cc(S(=O)(=O)N2CCOCC2)cc1C(=O)Nc1ccc(Cl)c(C(F)(F)F)c1	.	23.1µM*	.	?	.
O=C(NC1CCN(S(=O)(=O)c2ccccc2)CC1)c1ccc(F)cc1	-0.2%	-10.9%	?	-4.3%	6.7%
O=c1[nH]c2cc(Cl)cc([N+](=O)[O-])c2c2ccc(Cl)cc12	3.1%	-1.3%	22.1	3.6%	0.8%
Cc1ccc(S(=O)(=O)/N=C(\N)Nc2nc(C)c3ccc(C)cc3n2)cc1	8.4%	?	-21.2	20.6µM*	-9.9%
SMILES	HT1080-NT tox	TDP1 cell noCPT	IL-1B inflam inh	TDP1 cell CPT	HT1080 IDH1KD tx
Cc1ccc(-n2cc(CN3CCC(O)(c4ccccn4)CC3)c(-c3ccc(F)cc3)n2)cc1	16.4µM*	?	-103.0*	?	?
CC(=O)c1cccc(NC(=O)c2nc(-c3ccccc3)oc2C)c1	4.1%	14.6µM*	-18.9	?	-2.9%
CC[C@H](C)C(C(=O)N1CCN(C(=O)OC(C)(C)C)CC1)n1cc(C(CC(C)C)NC(=O)OC(C)(C)C)nn1 (stereo not given in full)	6.7%	?	-4.4	23.1µM*	5.1%
Cc1cccc(N2CCN(S(=O)(=O)c3ccc4c(c3)NC(=O)CS4)CC2)c1C	?	?	12.7	?	?
Cn1cc(CN2C[C@H]3CC[C@H]2C3)c(-c2ccccc2F)n1	0.2%	?	-15.5	-20.0%	1.9%
COc1ccc(-c2nc(SC)n(C)c(=O)c2C#N)cc1OC	1.2%	?	-76.3*	?	0.8%
C=CC[C@H](CC(=O)N(CCO)Cc1ccccc1)C(=O)N[C@H](COC(=O)[C@@H](CC=C)Cc1ccc(F)cc1)Cc1ccccc1	16.4µM*	20.6µM*	-55.6*	20.6µM*	?
CCC(C)(C)n1nnnc1C(c1ccc(N(C)C)cc1)N1CCN(C2CCCCC2)CC1 (stereo not given)	-0.9%	?	-10.1	-7.5%	8.3%
COCCNC(=S)NNC(=O)c1cc(C2CC2)nc2ccccc12	3.1%	3.3%	17.9	-2.7%	1.8%
COc1ccc(C)cc1N(CC(=O)Nc1cccc(N(C)S(C)(=O)=O)c1)S(C)(=O)=O	?	?	30.7	20.6µM*	?
O=C(NCC1CC1)c1cc(-c2ccccc2)nn1CC1CC(c2cccc([N+](=O)[O-])c2)=NO1 (stereo not given)	-0.4%	?	-2.8	?	-0.2%
Cc1ccc(NC(=O)COC(=O)c2nn(C)c(=O)c3ccccc23)cc1F	1.2%	5.9%	9.7	0.3%	9.9%
Cn1cc(S(=O)(=O)N2CCOCC2)cc1C(=O)Nc1cccc(Cl)c1	16.7%	-4.7%	-13.1	0.9%	-6.8%

Screening results: PubChem BioAssay, National Center for Advancing Translational Sciences (NCATS)
